Pf apPOL inh – Pf-apPOL DNA polymerase inhibition; Recombinant Pf-apPOL, molecular beacon fluorescence, 1.5 h; inhibition, % at 10 µM; 210,000 compounds, 0.25% hits
mHTT-CaM PPI inh – inhibitors of human mutant huntingtin-calmodulin interaction. AlphaScreen His-mHTT/GST-CaM binding, luminescence. inhibition, % at 15 µM. 190,000 compounds, 3.6% hits. AID 1671202
Target sequence (P42858 whole entry, looked up, change not shown): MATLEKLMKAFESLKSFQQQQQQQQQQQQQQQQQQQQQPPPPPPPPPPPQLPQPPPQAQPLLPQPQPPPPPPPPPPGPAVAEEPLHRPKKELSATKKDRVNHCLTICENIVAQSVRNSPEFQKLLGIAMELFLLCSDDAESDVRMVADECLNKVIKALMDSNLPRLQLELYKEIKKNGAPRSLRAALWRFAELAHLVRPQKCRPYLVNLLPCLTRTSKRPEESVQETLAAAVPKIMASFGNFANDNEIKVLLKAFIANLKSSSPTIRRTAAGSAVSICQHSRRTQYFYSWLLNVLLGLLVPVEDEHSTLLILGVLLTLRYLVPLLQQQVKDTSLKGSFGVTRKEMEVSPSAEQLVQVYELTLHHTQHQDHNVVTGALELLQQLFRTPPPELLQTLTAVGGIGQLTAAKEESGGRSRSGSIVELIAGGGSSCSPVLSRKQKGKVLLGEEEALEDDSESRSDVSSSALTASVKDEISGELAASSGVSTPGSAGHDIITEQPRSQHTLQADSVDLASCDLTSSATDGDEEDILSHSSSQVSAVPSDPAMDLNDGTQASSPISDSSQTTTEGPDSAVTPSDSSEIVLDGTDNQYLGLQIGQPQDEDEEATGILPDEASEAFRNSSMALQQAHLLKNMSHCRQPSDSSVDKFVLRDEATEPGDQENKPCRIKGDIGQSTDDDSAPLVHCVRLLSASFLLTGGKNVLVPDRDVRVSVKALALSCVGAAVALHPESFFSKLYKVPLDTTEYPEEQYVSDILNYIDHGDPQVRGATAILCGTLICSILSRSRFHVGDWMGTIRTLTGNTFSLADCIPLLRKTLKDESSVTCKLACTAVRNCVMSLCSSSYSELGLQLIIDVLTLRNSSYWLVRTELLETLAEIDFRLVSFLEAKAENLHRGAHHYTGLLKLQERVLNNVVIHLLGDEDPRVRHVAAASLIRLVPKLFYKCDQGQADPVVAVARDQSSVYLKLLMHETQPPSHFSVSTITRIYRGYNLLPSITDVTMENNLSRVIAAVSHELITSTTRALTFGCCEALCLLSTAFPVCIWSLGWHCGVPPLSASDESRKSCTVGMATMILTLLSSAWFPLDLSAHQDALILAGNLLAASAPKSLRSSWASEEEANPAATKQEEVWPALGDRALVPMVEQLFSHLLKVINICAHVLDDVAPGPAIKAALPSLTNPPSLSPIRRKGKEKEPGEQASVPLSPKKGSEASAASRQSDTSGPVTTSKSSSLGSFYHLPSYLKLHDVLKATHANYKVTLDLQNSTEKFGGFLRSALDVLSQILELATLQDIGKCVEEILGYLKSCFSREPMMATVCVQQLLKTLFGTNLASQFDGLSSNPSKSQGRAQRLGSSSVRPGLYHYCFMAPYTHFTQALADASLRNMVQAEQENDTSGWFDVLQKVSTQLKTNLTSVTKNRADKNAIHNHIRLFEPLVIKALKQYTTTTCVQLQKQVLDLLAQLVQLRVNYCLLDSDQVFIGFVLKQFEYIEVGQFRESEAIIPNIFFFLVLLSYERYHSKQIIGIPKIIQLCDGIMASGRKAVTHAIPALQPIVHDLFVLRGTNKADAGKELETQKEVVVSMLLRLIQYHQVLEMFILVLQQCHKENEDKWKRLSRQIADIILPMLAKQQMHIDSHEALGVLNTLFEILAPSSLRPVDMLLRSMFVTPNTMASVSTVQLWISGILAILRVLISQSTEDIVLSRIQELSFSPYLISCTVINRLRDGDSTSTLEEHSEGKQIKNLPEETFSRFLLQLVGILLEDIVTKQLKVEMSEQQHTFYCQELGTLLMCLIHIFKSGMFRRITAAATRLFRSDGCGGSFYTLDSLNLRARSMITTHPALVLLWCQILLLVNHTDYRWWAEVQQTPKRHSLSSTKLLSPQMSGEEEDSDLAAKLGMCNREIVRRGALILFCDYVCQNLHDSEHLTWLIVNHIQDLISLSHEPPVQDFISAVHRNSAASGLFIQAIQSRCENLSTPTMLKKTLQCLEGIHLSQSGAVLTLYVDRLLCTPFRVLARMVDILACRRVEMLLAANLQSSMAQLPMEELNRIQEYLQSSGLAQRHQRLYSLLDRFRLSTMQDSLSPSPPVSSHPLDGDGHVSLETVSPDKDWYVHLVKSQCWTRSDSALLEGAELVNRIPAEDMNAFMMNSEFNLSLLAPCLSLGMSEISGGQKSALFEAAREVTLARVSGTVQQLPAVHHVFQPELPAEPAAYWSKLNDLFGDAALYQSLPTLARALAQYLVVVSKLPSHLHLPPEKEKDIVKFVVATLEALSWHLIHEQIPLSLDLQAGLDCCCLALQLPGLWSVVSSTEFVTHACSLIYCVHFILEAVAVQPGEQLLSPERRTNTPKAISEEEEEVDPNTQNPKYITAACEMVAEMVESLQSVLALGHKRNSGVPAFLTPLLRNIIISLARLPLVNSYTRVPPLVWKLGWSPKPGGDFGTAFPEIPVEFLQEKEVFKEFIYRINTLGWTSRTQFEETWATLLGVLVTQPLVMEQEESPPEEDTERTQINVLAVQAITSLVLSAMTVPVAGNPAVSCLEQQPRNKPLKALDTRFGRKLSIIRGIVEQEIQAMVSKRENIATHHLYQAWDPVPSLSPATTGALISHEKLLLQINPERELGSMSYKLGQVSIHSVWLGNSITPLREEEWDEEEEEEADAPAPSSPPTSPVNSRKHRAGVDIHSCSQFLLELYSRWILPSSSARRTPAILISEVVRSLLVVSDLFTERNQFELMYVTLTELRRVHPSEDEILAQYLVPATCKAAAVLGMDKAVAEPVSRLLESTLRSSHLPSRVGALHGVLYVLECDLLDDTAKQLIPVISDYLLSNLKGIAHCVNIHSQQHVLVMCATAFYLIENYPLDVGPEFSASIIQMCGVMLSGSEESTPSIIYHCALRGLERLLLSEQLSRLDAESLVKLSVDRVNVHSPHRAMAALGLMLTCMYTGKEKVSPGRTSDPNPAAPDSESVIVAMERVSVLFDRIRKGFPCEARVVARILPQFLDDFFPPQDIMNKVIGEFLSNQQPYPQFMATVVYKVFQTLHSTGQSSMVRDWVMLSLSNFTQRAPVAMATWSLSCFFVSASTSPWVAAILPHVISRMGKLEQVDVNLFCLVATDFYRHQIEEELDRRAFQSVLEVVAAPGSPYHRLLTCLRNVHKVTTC
Numbers stand for hits. Only a selection was taken, and hits are over-represented in it overall. Cut-off read from the data, not from the text of the source: active = inhibition above about 50%; inactive = the rest.

`Cc1ccnc(N2CCC(C(=O)N3CCN(c4cccc(C(F)(F)F)c4)CC3)CC2)n1` gave Pf apPOL inh inactive and mHTT-CaM PPI inh inactive.
For c1cc(-c2n[nH]c(C3CCCN(Cc4ccc5cc[nH]c5c4)C3)n2)ccn1 (stereo not drawn) the results were Pf apPOL inh inactive and mHTT-CaM PPI inh 53.
Screening O=C(NCc1ccc(F)cc1)N1CCCCCC1c1cccs1 (stereo not drawn) returned Pf apPOL inh inactive and mHTT-CaM PPI inh inactive.
For COc1ccc(NC(=O)C2CC(=O)NC(Nc3nc(C)c4ccccc4n3)=N2)cc1 (stereo not drawn) the results were Pf apPOL inh inactive and mHTT-CaM PPI inh inactive.
COc1cccc(C2=NOC(C(=O)NCc3ccccn3)C2)c1OC (stereo not drawn) was read as Pf apPOL inh inactive and mHTT-CaM PPI inh inactive.
COc1ccc(OC)c(C=C2Oc3c(ccc(O)c3CN3CCN(C)CC3)C2=O)c1 was read as Pf apPOL inh inactive and mHTT-CaM PPI inh inactive.
Screening NC(=O)C1CN(Cc2ccccc2)CC1c1ccccn1 (stereo not drawn) returned Pf apPOL inh inactive and mHTT-CaM PPI inh inactive.
`Oc1ccc(Br)c2c1NC(c1ccc(Cl)cc1)C1CC=CC21` (stereo not drawn) gave Pf apPOL inh inactive and mHTT-CaM PPI inh 100.0.
Screening COc1ccc(C2Nc3ccccc3NC3=C2C(=O)CC(c2ccccc2)C3)cc1 (stereo not drawn) returned Pf apPOL inh inactive and mHTT-CaM PPI inh inactive.
COc1ccc(C2CC(C(F)(F)F)n3nc(C(=O)Nc4ccc(C(C)O)cc4)cc3N2)cc1 (stereo not drawn) was read as Pf apPOL inh inactive and mHTT-CaM PPI inh inactive.
CN1CCN(C(=O)c2cnc(-c3ccccc3)nc2N2CCSCC2)CC1 was read as Pf apPOL inh inactive and mHTT-CaM PPI inh 97.2.
`COc1cc(C2Oc3ccccc3C3CC(c4ccccc4)=NN32)cc(OC)c1OC` (stereo not drawn) gave mHTT-CaM PPI inh inactive.
Screening Cc1ccc(NC(=O)CN2CCC3(CC2)N=C(c2ccc(Cl)cc2)C(=O)N3)cc1 returned Pf apPOL inh inactive and mHTT-CaM PPI inh inactive.
For O=C1NC(=O)C2C3C=CC(C3=C(c3ccccc3)c3ccccc3)C12 (stereo not drawn) the results were Pf apPOL inh inactive and mHTT-CaM PPI inh 57.
`Cc1ccsc1/C=C(\C#N)c1nc(-c2ccc([N+](=O)[O-])cc2)cs1` gave Pf apPOL inh inactive and mHTT-CaM PPI inh inactive.
O=C1NC2(CCN(Cc3ccc(Cl)cc3)CC2)N=C1c1ccccc1 was read as Pf apPOL inh inactive and mHTT-CaM PPI inh 55.5.
Oc1ccc(-c2[nH]ncc2-c2ccc(F)cc2)c(O)c1 was read as Pf apPOL inh inactive and mHTT-CaM PPI inh inactive.
COc1ccc(CNC(=O)C2CCCN(C(=O)c3cc(C)cc(C)c3)C2)cc1 (stereo not drawn) was read as Pf apPOL inh inactive and mHTT-CaM PPI inh inactive.
`COc1ccc(Cl)cc1C(=O)N1CCc2c(nc3cc(-c4ccccc4)[nH]n3c2=O)C1` gave Pf apPOL inh inactive and mHTT-CaM PPI inh inactive.
O=C1C(=Nc2ccccc2Br)c2ccccc2N1CN1CCOCC1 was read as Pf apPOL inh inactive and mHTT-CaM PPI inh inactive.
For CCOc1ccc(C(=O)Nc2c3c(nn2-c2ccccc2)CSC3)cc1 the results were Pf apPOL inh inactive and mHTT-CaM PPI inh inactive.
Cc1ccnc(NC(c2cccnc2)c2ccc3ccc(C)nc3c2O)c1 (stereo not drawn) was read as Pf apPOL inh inactive and mHTT-CaM PPI inh 76.
Screening O=C1CC(C(=O)N2CCNc3ccccc3C2)CN1CCc1ccccc1 (stereo not drawn) returned Pf apPOL inh inactive and mHTT-CaM PPI inh inactive.
Nc1cccc(Oc2c(F)c(F)c(Oc3cccc(N)c3)c(F)c2F)c1 was read as Pf apPOL inh inactive and mHTT-CaM PPI inh inactive.
O=C(Cc1cccnc1)N1CCCCC1c1nc(C2CC2)no1 (stereo not drawn) was read as Pf apPOL inh inactive and mHTT-CaM PPI inh inactive.
`CCOc1cc(-c2ccc(OC)c(OC)c2)cc(=O)c2c(C)oc(C)c12` gave Pf apPOL inh inactive and mHTT-CaM PPI inh inactive.
Cc1cc(C)cc(OCCNC(=O)COc2ccc3c(c2)OCO3)c1 was read as Pf apPOL inh inactive and mHTT-CaM PPI inh inactive.
Screening COc1cc(C=C2SC(=S)N(c3ccc(O)cc3)C2=O)cc(OC)c1OC returned Pf apPOL inh inactive and mHTT-CaM PPI inh inactive.
c1ccc(-c2nnc3sc(C4CCCCC4)nn23)nc1 was read as mHTT-CaM PPI inh inactive.
COc1cccc(NCc2ccc([N+](=O)[O-])s2)c1 was read as Pf apPOL inh inactive and mHTT-CaM PPI inh inactive.
COc1ccc(C2CC(=O)C3=C(C2)Nc2ccccc2NC3c2cccc(C(F)(F)F)c2)cc1 (stereo not drawn) was read as Pf apPOL inh inactive and mHTT-CaM PPI inh inactive.
For Cc1ccccc1NC(=O)CN(C)S(=O)(=O)c1ccc2[nH]c3c(c2c1)CCCC3 the results were Pf apPOL inh inactive and mHTT-CaM PPI inh inactive.
`N#Cc1cccc(-c2cn3c(n2)N(C(=O)CC2CCCC2)CCC3)c1` gave Pf apPOL inh inactive and mHTT-CaM PPI inh inactive.
CC(=O)Oc1cc(C(=O)N(c2ccc(C)cc2)C2C=CS(=O)(=O)C2)cc(OC(C)=O)c1OC(C)=O (stereo not drawn) was read as Pf apPOL inh 90 and mHTT-CaM PPI inh 96.
O=C(O)c1cc(-n2cccc2)ccc1Cl was read as Pf apPOL inh inactive and mHTT-CaM PPI inh 72.
For Oc1ccc2ccccc2c1N=Nc1ccccc1 the results were mHTT-CaM PPI inh 84.
CCCC(=O)NC(/C=C/c1ccccc1)c1cc([N+](=O)[O-])c2cccnc2c1O (stereo not drawn) was read as Pf apPOL inh inactive and mHTT-CaM PPI inh inactive.
`COc1cc(NC(=O)c2ccc(Cl)c(Cl)c2)c(OC)cc1NC(=O)c1ccccc1` gave Pf apPOL inh inactive and mHTT-CaM PPI inh inactive.
`Cc1ccc(-c2c(C(=O)NCc3ccccc3)oc(=O)c3ccccc23)cc1` gave Pf apPOL inh inactive and mHTT-CaM PPI inh inactive.
For Cc1ccc(C(=O)N2CCC3(CC2)NC(=O)c2ccc(F)cc2N3C)c(C)c1 the results were Pf apPOL inh inactive and mHTT-CaM PPI inh inactive.
CC12CC(NC(=O)N1Cc1ccccc1)c1cc(Br)ccc1O2 (stereo not drawn) was read as Pf apPOL inh inactive and mHTT-CaM PPI inh inactive.
COc1cc(Br)cc(/C=C2\SC(=O)N(c3ccccc3)C2=O)c1O was read as Pf apPOL inh inactive and mHTT-CaM PPI inh inactive.
COc1ccccc1CNS(=O)(=O)c1ccc2[nH]c3c(c2c1)CCCC3 was read as Pf apPOL inh inactive and mHTT-CaM PPI inh 64.
For CCCc1cc2c(=O)c(-c3nc(C)cs3)c(C)oc2cc1OC(C)=O the results were Pf apPOL inh inactive and mHTT-CaM PPI inh inactive.
For CCC(=O)N1CCc2sc(C(=O)N3CCN(c4cc(C)ccc4C)CC3)cc2C1 the results were Pf apPOL inh inactive and mHTT-CaM PPI inh 66.
Screening CCCCN(C)S(=O)(=O)c1ccc(C(=O)Nc2nc(-c3ccccn3)cs2)cc1 returned Pf apPOL inh inactive and mHTT-CaM PPI inh 86.
COc1ccc(-c2ccccc2[C@H]2[C@@H]3C=CCC[C@@]3(C)C(=O)N2Cc2ccccc2)cc1 was read as Pf apPOL inh inactive and mHTT-CaM PPI inh 67.0.
COc1ccc2c(c1)NC1(CCN(C(=O)COc3ccc(F)cc3)CC1)c1cccn1-2 was read as Pf apPOL inh inactive and mHTT-CaM PPI inh 96.

Assay outcomes: PubChem, University of Kansas High Throughput Screening Laboratory
